Bioassay records from PubChem.
Wnt bcat act: activators of Wnt/beta-catenin signaling; actives 1.2% (n = 300,000); Wnt/beta-catenin reporter cell assay, activator, plate reader; activation, % at 9.35 µM; AID 743398; in the data active = activation above about 30%, passing the limit was not always enough; inconclusive = no clear call, values can overlap the other calls;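 also: 0% = neutral control wells and 100% = positive control wells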
MITF act: activators of MITF-driven TRPM1 promoter activity in SK-MEL-5 cells | SK-MEL-5 TRPM1-promoter luciferase, 24 h; % of positive control, neutral wells = 0 | AID 588334 | activation, % at 12.5 µM | actives 0.75% (n = 300,000);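 active = mean activation of at least 80% with every replicate also reaching 80%; inconclusive = mean reaches 80% but some replicate falls short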;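 also: 0% = neutral control wells and 100% = parthenolide positive control wells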
EWS-Fli inh: EWS/Fli transcriptional activity inhibition | actives 0.67% (n = 350,000) | inhibition, % at 12.6 µM | A673 NR0B1-luciferase reporter, viability-normalised;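 active = mean inhibition of at least 50% after viability correction, with every replicate also passing that limit; inconclusive = mean reaches 50% but only one of two replicates passes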;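 also: firefly luciferase signal divided by Alamar Blue viability fluorescence both relative to DMSO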
PAX8 inh HTS: PAX8 transcriptional activity inhibition. RMG-I TPO-luciferase reporter, SteadyGlo, 24 h. inhibition, % at 12.6 µM. actives 1.2% (n = 360,000). AID 652154;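 active = mean replicate inhibition at least 60% with every replicate also reaching 60%; inconclusive = only one of the two criteria is met; inactive = mean below 60% and not all replicates reaching 60%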;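 also: luciferase light reporting Pax8 driven TPO promoter activity; plate controls were median of neutral control wells for no effect and mitoxantrone controls for full effect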
esBAF inh: inhibitors of esBAF chromatin remodeling in mouse ES cells | Bmi1-luciferase knock-in reporter, 24 h; 100% = twice the neutral-well signal | reporter increase, % at 12.5 µM | actives 2% (n = 350,000) | AID 602393; in the data active = activation above about 40%; inconclusive = no clear call, values can overlap the other calls;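 also: 0% = median of the plate's neutral control wells and 100% = double that signal; a rise in the Bmi1 reporter signal indicates esBAF inhibition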
MITF TRPM1 inh: inhibitors of MITF-driven TRPM1 promoter in melanoma cells | SK-MEL-5 TRPM1 promoter luciferase, 24 h | inhibition, % at 12.5 µM | actives 0.83% (n = 330,000) | AID 488899;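 active = mean inhibition across replicates of 60% or more, whatever share of single replicates reaches that level; inconclusive = some that reach 60%, reason not given; inactive = mean inhibition across replicates below 60%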
* hit, by the source's call; ? = inconclusive; nt = no result shown. Rows were chosen to be rich in hits. Some 4% of all compounds tested hit in one or more screens of this group.

SMILES	Wnt bcat act	MITF act	EWS-Fli inh	PAX8 inh HTS	esBAF inh	MITF TRPM1 inh
COc1ccc(S(=O)(=O)N(C)C[C@@H]2OCCCC[C@@H](C)Oc3ccc(NC(=O)NC4CCCCC4)cc3C(=O)N([C@H](C)CO)C[C@@H]2C)cc1	nt	nt	-11.0	-10.2	10.8	nt
O=C(/C=C/Nc1cccc(C(F)(F)F)c1)c1ccco1	11.9	29.9	-92.6	-104.9	nt	-34.4
CC(C)c1ccc(NC(=O)c2cc(Br)ccc2Br)cc1	-0.9	29.1	-23.6	-22.8	71.8*	-23.1
C#CCOCCOCCOCCNc1nc(N2CCN(C(=O)CCCCCCCCCCNC(=O)Cn3cc(C[C@@H](C)O)nn3)CC2)nc(N2CCN(C(=O)CCCCCCCCCCNC(=O)[C@H](CCCCN)n3cc(C[C@@H](C)CC)nn3)CC2)n1	nt	-81.6	nt	nt	0.2	82.7*
CC1CCCN(c2sc(S(C)(=O)=O)nc2S(=O)(=O)c2ccc(Cl)cc2)C1 (centres undefined)	-2.2	-13.3	nt	11.1	5.2	5.6
CCCCC(=O)NC(c1ccc(Cl)cc1)c1ccc2cccnc2c1O (centres undefined)	-4.2	nt	37.2	73.4*	-59.6	nt
Cc1ccc(S(=O)(=O)Nc2ccc3c(c2)C(=O)N([C@H](C)CO)C[C@@H](C)[C@@H](CN(C)Cc2ccc4c(c2)OCO4)OCCCC[C@@H](C)O3)cc1	nt	nt	25.8	97.0*	-5.1	nt
CC1=NN(c2ccccc2)C(=O)C1N=Nc1cccc(O)c1 (centres undefined)	0.9	nt	-55.7	-68.3	52.2*	-35.3
CC1(C)CC(=O)C(/C=N/n2cnc3ccccc3c2=O)=C(O)C1	nt	nt	nt	nt	48.8*	-2.8
O=C(N/N=C/c1ccc(N2CCOCC2)cc1)c1cccs1	55.6*	43.0	-81.6	-114.1	8.1	-43.9
Cc1ccc(C(=O)COC(=O)c2ccc(Cl)c(N)c2)s1	30.0	37.5	-17.1	-39.2	92.1*	-37.0
C[C@H](O)C#Cc1cnc2c(c1)C(=O)N([C@@H](C)CO)C[C@H](C)[C@@H](CN(C)CC1CCCC1)O2	nt	nt	-18.1	-8.0	-4.7	nt
Cn1cnc(S(=O)(=O)N2C[C@@H](O)COC[C@@H]3O[C@H](CC(=O)NCc4cc(F)cc(F)c4)CC[C@H]32)c1	nt	nt	2.2	-12.1	1.0	nt
Cc1ccccc1-c1ccc2c(c1)O[C@H](CN(C)C(=O)Nc1ccc(F)cc1)[C@H](C)CN([C@@H](C)CO)S2(=O)=O	nt	nt	9.4	1.0	-2.4	nt
CC(=O)Nc1nc(-c2ccc3ccccc3c2)cs1	48.2*	94.4*	-55.0	-133.4	30.6	-94.9
CC1(c2ccc(NC(=O)c3ccccc3F)cc2)CC1(Cl)Cl (centres undefined)	19.4	nt	-120.1	-149.8	62.9*	nt
CN(C)/N=C/C=C1\CC/C(=C\c2ccc(Br)cc2)C1=O	-0.9	18.6	nt	-57.4	19.6	-22.4
Cc1cc(Sc2nnc(N)s2)c2ccccc2n1	-9.2	nt	10.5	89.5*	32.7	48.1
CC(=NNc1ccc([N+](=O)[O-])cn1)c1ccc(N)cc1	11.5	70.9	-111.2	-160.6	97.3*	-72.3
O=C(C[C@@H]1CC[C@@H](NS(=O)(=O)c2ccccc2)[C@@H](CO)O1)NCc1ccccc1F	nt	nt	2.9	3.7	-5.5	nt
Cc1cc(CN(C)C(=O)c2cc(COc3ccc4ncccc4c3)on2)on1	-2.3	-7.5	-0.5	91.2*	-5.6	10.1
O=C(NCC1CCCO1)c1cc(-c2ccc(F)cc2)no1 (centres undefined)	38.8*	11.7	-67.3	-28.0	26.9	-12.9
O=C(Nc1ccc(F)cc1)N1CCCCN2[C@@H](CO)[C@@H](c3ccc(C#Cc4ccccc4)cc3)[C@@H]2C1	nt	nt	62.6*	77.4*	nt	nt
Cc1ccc(S(=O)(=O)Nc2cccc3c2O[C@H](CN(C)Cc2ccc4c(c2)OCO4)[C@@H](C)CN([C@H](C)CO)C3=O)cc1	nt	nt	4.8	7.1	-3.5	nt
OC1(c2cccc(C(F)(F)F)c2)CCN(c2ccc(-c3ccccc3)nn2)CC1	-2.0	66.9	nt	nt	66.7*	-66.1
SMILES	Wnt bcat act	MITF act	EWS-Fli inh	PAX8 inh HTS	esBAF inh	MITF TRPM1 inh
Cc1ccc(NC(=S)NC(=O)C2CCCC2)c(Br)c1	52.8*	97.0*	-68.1	-257.0	67.5*	-96.8
O=S(=O)(Cc1ccccc1)N1CCCCN2[C@H](CO)[C@@H](c3ccc(-c4ccccc4)cc3)[C@@H]2C1	nt	nt	-2.8	0.5	nt	nt
Cc1ccc(C(=O)N/N=C/c2ccoc2)cc1C	-1.1	17.6	nt	-76.9	49.8*	-22.7
C[C@@H]1CN([C@@H](C)CO)C(=O)c2cc(NC(=O)C3CC3)ccc2O[C@H]1CN(C)Cc1ccc(C(=O)O)cc1	nt	nt	nt	-26.8	-0.6	nt
Cc1noc(C)c1NC(=O)Nc1ccc2c(c1)C(=O)N([C@H](C)CO)C[C@H](C)[C@@H](CN(C)C(=O)Nc1ccc(C(F)(F)F)cc1)OCCCC[C@@H](C)O2	nt	nt	6.1	-22.4	-1.4	nt
N/C(=N\OC(=O)c1ccc(Br)cc1)c1ccncc1	11.6	97.9*	-116.3	-77.0	?	-94.6
CCNC(=O)[C@@H]1[C@@H](CO)[C@@H]2Cn3c(ccc(-c4ccccc4)c3=O)[C@@H]2N1Cc1ccccc1	nt	nt	1.3	nt	3.5	nt
Cc1ccc(-c2nn(-c3ccccc3)cc2C(N)=O)o1	0.3	2.8	-0.5	13.9	nt	-3.8
O=C(OCC(=O)c1ccc(Br)s1)c1ccc(O)cc1	42.8*	40.1	-25.1	-56.1	75.8*	-47.5
O=C(NNC(=O)c1ccccc1O)c1cccc(Br)c1	-0.5	nt	-26.7	-47.9	45.7*	-30.6
O=C(C[C@@H]1CC[C@H]2[C@@H](COC[C@@H](O)CN2Cc2ccccc2)O1)N[C@H]1CCN(Cc2ccccc2)C1	nt	nt	-3.4	9.0	-1.5	nt
CC(C)(C)n1ncc2c(=O)n(CC(=O)NC3CCCCC3)cnc21	nt	52.9	nt	nt	44.4*	-52.9
COCC1CCN(C(=O)c2ccc3nc(Cc4cccc(Cl)c4)oc3c2)CC1	-2.9	nt	-11.7	-2.8	0.4	nt
COc1ccc2c3c([nH]c2c1)[C@@H](CO)N(C(=O)Nc1ccccc1F)CC31CCN(C(=O)C2CC2)CC1	nt	nt	15.3	-2.0	nt	nt
COC(=O)C[C@@H]1C[C@H]2c3cc(NC(=O)Nc4ccc(C(F)(F)F)cc4)ccc3O[C@H]2[C@@H](CO)O1	nt	nt	-35.5	16.2	5.9	nt
COCC#Cc1ccc2c(c1)O[C@@H](CN(C)Cc1ccccc1F)[C@H](C)CN([C@H](C)CO)S2(=O)=O	nt	nt	14.9	nt	-0.5	nt
COc1ccccc1-c1cnn2c(NC3CCCC3)cc(C)nc12	25.0	139.9*	-96.1	-149.6	61.8*	-131.4
COc1cccc(-c2cc3nc(NCc4ccc5occc5c4)n(C)c(=O)c3s2)c1	29.5	nt	-34.9	-26.5	61.0*	nt
O=C(Cc1cccnc1)N[C@H]1CC[C@H](CCNS(=O)(=O)c2ccccc2Cl)O[C@H]1CO	nt	nt	nt	nt	-2.7	nt
CN1C(=O)c2cc(NC(=O)Cc3cccs3)ccc2OC[C@H]2O[C@H](CC(=O)O)CC[C@@H]21	nt	nt	-4.0	-2.2	0.1	nt
COc1ccc(S(=O)(=O)N(C)C[C@@H]2Oc3ccc(NS(=O)(=O)c4ccc(F)cc4)cc3C(=O)N([C@H](C)CO)C[C@@H]2C)cc1	nt	nt	-5.8	-9.5	0.5	nt
CO[C@H]1CN(C)C(=O)c2ccc(NS(=O)(=O)c3ccccc3C)cc2OC[C@H](C)N(C)C[C@@H]1C	nt	nt	nt	2.8	nt	nt
C[C@H]1CCCCO[C@H](CN(C)S(=O)(=O)c2cn(C)cn2)[C@@H](C)CN([C@@H](C)CO)C(=O)c2cc(NC(=O)CCCN(C)C)ccc2O1	nt	nt	-3.8	-4.2	0.7	nt
